Sampled rows, rich in hits. Any-hit rate of the full collection: about 1.4%.
LNCaP diff act: activators of LNCaP prostate cell differentiation, primary screen, flow cytometry side scatter. side scatter shift, % at 10 µM. AID 795, 2007. 4 d. 24,000 compounds, 0.56% hits;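 active means side scatter shift above 30%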;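 further: androgen-responsive LNCaP prostate cancer cells in charcoal-stripped serum medium; higher shift means more granular cells and more differentiation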
Jurkat autofluor: compound autofluorescence on Jurkat cells, primary screen, artefact control for VLA-4 allosteric ligand project, cell-based, flow cytometry | hits give high values; 1 = vehicle-only cell background | fluorescence ratio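 (tested at 10 µM compound in the well)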 | 24,000 compounds, 0.61% hits;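 active means fluorescence ratio above 2.44, which is 1 plus 3 SD of all ratios; inconclusive means signal too bright to measure linearly, ratio around 10 or more; inactive means fluorescence ratio below 2.44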;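 further: green fluorescence of cells measured with 488 nm excitation and 530 nm emission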
VLA-4 agonist: enhancers of LDV-FITC binding to VLA-4 integrin, primary screen, Jurkat cells, flow cytometry; Integrin alpha-4 (Homo sapiens), P13612; activation, % at 10 µM (by protocol); 24,000 tested, under 10 active; AID 528, 2006;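 active means fluorescent ligand binding to cells raised by more than 40% of the manganese-induced maximum; inconclusive means compound's own fluorescence above 85% of the ligand control signal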
Proteasome disasm: inhibitors of ATP-driven 26S proteasome dissociation, primary screen, biochemical, bead-based flow cytometry, GFP-tagged proteasome | anti-FLAG beads, GFP-proteasome disassembly | inhibition of disassembly, % (no concentration beside the values) | 24,000 compounds, 0.2% hits | AID 751, 2007;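 active means inhibition of disassembly above about 33%, limit read from the data; inconclusive means likely self-fluorescent, control bead median signal at least 40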;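 further: higher percent means more bead fluorescence retained so stronger block of disassembly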
VLA-4 antagonist: inhibitors of LDV-FITC binding to Mn2+-activated VLA-4, primary screen, Jurkat cells; 24,000 compounds, 0.2% hits; LDV-FITC binding with Mn2+, flow cytometry; 100% = Mn2+-driven binding gain fully reversed; AID 529, 2006; Integrin alpha-4 (Homo sapiens), P13612; inhibition, % at 10 µM (by protocol);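 active means inhibition above 50%; inconclusive means compound itself fluorescent, judged against control cell fluorescence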
Large screens that a line does not name were inactive.

CCOc1cc2[nH]c(=O)n(CCCCC(=O)NC3CCCCCC3)c(=O)c2cc1OCC	VLA-4 antagonist 66
O=S(=O)(Nc1nc2ccccc2nc1NCc1ccco1)c1ccc(Cl)cc1	none
CCOCCCn1c(=NC(C)=O)c(C(=O)OCC)cc2c(=O)n3ccccc3nc21	none
O=C(O)c1ccc2c3c(ncnc13)-c1ccccc1C2=O	none
O=C(CCCn1c(=O)[nH]c2ccccc2c1=O)NC1CCCCCC1	none
Cc1noc(/C=C/c2ccco2)c1S(=O)(=O)N1CCC(C(=O)N2CCc3ccccc3C2)CC1	LNCaP diff act 43, Proteasome disasm 42
O=C1c2ccccc2-c2nc3ncnn3c(-c3ccccc3)c21	LNCaP diff act 40
CCNC(=O)c1cc2c(=O)n3cccc(C)c3nc2n1C	VLA-4 agonist inconclusive, VLA-4 antagonist inconclusive
Cc1ccc(C(C(=O)NC(C)(C)C)N(C(=O)c2csnn2)c2cccc(F)c2)o1 (stereo not drawn)	none
CC(C)c1cc(C(=O)Nc2cc(Cl)ccc2O)no1	Jurkat autofluor 3.8, VLA-4 agonist inconclusive, VLA-4 antagonist inconclusive
CC(=O)Nc1cccc(C(=O)Oc2cccc(C)c2)c1O	VLA-4 antagonist 61
Cc1ccc(CNc2nc3ccccc3n3nnnc23)cc1	LNCaP diff act 35, Jurkat autofluor inconclusive, VLA-4 agonist inconclusive, VLA-4 antagonist inconclusive
Cc1ccc(C)c2[nH]c(=O)c(CN(CCN3CCCC3)C(=O)Nc3cccc(Cl)c3)cc12	LNCaP diff act 73, Proteasome disasm inconclusive
CCOc1cc2[nH]c(=O)n(CC3CCC(C(=O)NCCC(C)C)CC3)c(=O)c2cc1OCC (stereo not drawn)	VLA-4 antagonist 60
Cc1ccc(-c2csc3ncn(-n4c(C)ccc4C)c(=O)c23)o1	VLA-4 agonist inconclusive, VLA-4 antagonist inconclusive
COC(=O)C1Cc2c([nH]c3ccccc23)CN1 (stereo not drawn)	Jurkat autofluor 4.1, VLA-4 agonist inconclusive, VLA-4 antagonist inconclusive
O=c1cc(N2CCN(c3ccc(F)cc3)CC2)[nH]c(=O)n1C1CCCCC1	LNCaP diff act 34
O=S(=O)(Nc1cccc2ncccc12)c1cccs1	LNCaP diff act 34, VLA-4 agonist inconclusive
CCc1ccc(Nc2cc(=O)n(C3CCCCC3)c(=O)[nH]2)cc1	none
CCCOc1ccc(N)cc1N	Jurkat autofluor 7.9, VLA-4 agonist inconclusive, VLA-4 antagonist inconclusive
COC(=O)C1(C)NC(c2ccco2)C2C(=O)N(c3ccc(C)cc3)C(=O)C21 (stereo not drawn)	none
O=C1NC(c2ccco2)Nc2sc3c(c21)CCN(Cc1ccccc1)C3 (stereo not drawn)	VLA-4 agonist inconclusive, VLA-4 antagonist inconclusive
CCCS(=O)(=O)c1cn2cccc(N)c2c1S(=O)(=O)CCC	none
Cc1cc(N2CCN(C)CC2)nc2ccc(NC(=O)c3ccc(Br)o3)cc12	LNCaP diff act 35, VLA-4 agonist inconclusive, VLA-4 antagonist inconclusive
CN(C(=O)c1ccc(S(=O)(=O)NC2CCCC2)cc1)C1CCCCC1	VLA-4 agonist inconclusive, VLA-4 antagonist inconclusive
COc1ccccc1CNC(=O)CS(=O)Cc1nc(-c2ccccc2C)oc1C (stereo not drawn)	VLA-4 agonist inconclusive, Proteasome disasm 165, VLA-4 antagonist inconclusive
COCCOC(=O)c1cc(C(=O)c2cc(F)ccc2O)coc1=N	Jurkat autofluor 4.1, VLA-4 agonist inconclusive, VLA-4 antagonist inconclusive
O=C1CCc2cc(S(=O)(=O)N3CCN(c4cccc(C(F)(F)F)c4)CC3)ccc2N1	none
Cc1ccc(S(=O)(=O)Nc2nc3ccccc3nc2NCc2ccco2)cc1	Jurkat autofluor 4.8, VLA-4 agonist inconclusive, VLA-4 antagonist inconclusive
CCOc1cc2[nH]c(=O)n(CC3CCC(C(=O)NCCCOC)CC3)c(=O)c2cc1OCC (stereo not drawn)	none
COc1cc2c(=O)n(Cc3ccccc3)c(=O)n(CC(=O)NCc3ccco3)c2cc1OC	none
CCOc1cc(C2c3c(n[nH]c3C)C(=O)N2c2ccc(Br)cc2)ccc1O (stereo not drawn)	none
CCOC(=O)N1CCC(Nc2nc3ccccc3n3nnnc23)CC1	Jurkat autofluor 8, VLA-4 agonist inconclusive, VLA-4 antagonist inconclusive
CC(=O)N1CCc2cc(S(=O)(=O)CCC(=O)Nc3cccc(F)c3)ccc21	none
Cc1cccc(C2N(c3ccc(F)cc3)C(=O)C3CCCN32)c1 (stereo not drawn)	VLA-4 agonist inconclusive, Proteasome disasm 61, VLA-4 antagonist inconclusive
CN1CCc2c(sc3c2C(=O)NC(c2cccc(OC(=O)c4cccs4)c2)N3)C1 (stereo not drawn)	Jurkat autofluor 3.2, VLA-4 agonist inconclusive, VLA-4 antagonist inconclusive
COc1ccc(-c2cc(-c3ccc(F)cc3)nc(N3CCN(C)CC3)n2)cc1	LNCaP diff act 48
CCN1CCN(c2cc(C)c3cc(NC(=O)c4cnccn4)ccc3n2)CC1	none
CC(=O)Nc1ccccc1O	none
COc1ccccc1NC(=O)N(Cc1ccco1)Cc1cc2c(C)ccc(C)c2[nH]c1=O	none
C/C(Nc1cccc(F)c1)=C(/C#N)C(N)=O	none
CCOC(=O)N1CCC(Nc2cc(C)nc3c(-c4ccccc4OC)c(C)nn23)CC1	none
CC1CCCN(CCCNC(=O)c2coc3nc4ccccc4nc23)C1 (stereo not drawn)	Jurkat autofluor 4.7, VLA-4 agonist inconclusive, Proteasome disasm inconclusive, VLA-4 antagonist inconclusive
O=S(=O)(NCCc1ccccn1)c1cccs1	none
O=c1cc(Nc2ccc3c(c2)OCCO3)[nH]c(=O)n1C1CCCCC1	Proteasome disasm 108
CCOc1ccccc1NC(=O)CCC(=O)Nc1ccc2nc(N3CCN(C)CC3)cc(C)c2c1	none
Cc1cccn2c(=O)c3cc(C(=O)N(C)C)n(C)c3nc12	Jurkat autofluor 3.1, VLA-4 agonist inconclusive, VLA-4 antagonist inconclusive
CCNC(=O)CC1C(=O)N(c2ccc(OC)cc2)C(=O)N1Cc1ccc(OC)cc1 (stereo not drawn)	none
Cc1ccc(C2N(c3ccc(F)cc3)C(=O)C3CCCN32)cc1 (stereo not drawn)	none
CCOC(=O)c1cnn(-c2cc(C)nc3c(-c4ccccc4)c(C)nn23)c1N	none
Cc1cc(N2CCN(C)CC2)nc2ccc(NC(=O)c3ccc4c(c3)OCO4)cc12	LNCaP diff act 57
O=C1CCCc2c1cc(C(=O)NCCCN1CCOCC1)c(=O)n2-c1ccc(Cl)cc1	none
COc1ccc(Nc2nc(N3CCCC3)c3ccccc3n2)cc1	LNCaP diff act 50
O=C(O)C1C2C=CC(O2)C1C(=O)NCc1ccc(Cl)cc1 (stereo not drawn)	none
CC1Cc2ccccc2N1C(=O)Cn1c(=O)oc2cc(S(=O)(=O)N3CCCCC3)ccc21 (stereo not drawn)	Jurkat autofluor 5.1, VLA-4 agonist inconclusive, VLA-4 antagonist inconclusive
Cc1ccc(CCNC(=O)c2coc3nc4ccccc4nc23)cc1	Jurkat autofluor 4.2, VLA-4 agonist inconclusive, Proteasome disasm inconclusive, VLA-4 antagonist inconclusive

Screening data (PubChem)
